Results on nine compounds are retold here after PubChem BioAssay (NCATS).

Inconclusive results are not listed. The source holds several records for some structures; these can differ, active in one and inactive in another. Active and inactive are the calls of the source. Unless noted, calls follow the shape of the dose curve; as a rule, active = well fitted curve in the direction sought with a large enough effect; inconclusive = small, poorly fitted or top-dose-only effect, or another doubt; inactive = no such curve, though single readings can be large; an effect the other way counts as inactive or inconclusive.

Assay [1] deals with Ubiquitin carboxyl-terminal hydrolase 2 (Homo sapiens) (UniProt O75604). Kind of assay: qHTS Validation Assay for Inhibitors of Ubiquitin-specific Protease USP2a Using CHOP2 as the Reporter (AID 463106). Put shortly: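 USP2 core (10 nM final) was preincubated with compound 30 min at RT in pH 8.0 Tris/CaCl2/beta-ME/CHAPS buffer. Ub-CHOP2 and reporter substrate (25 nM final each) were then added, with fluorescence (Ex 485/Em 531) read after 60 min. Data were normalized to NEM full inhibition and fitted to concentration-response curves.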

Assay [2] deals with DNA polymerase III PolC-type (Bacillus subtilis (strain 168)) (UniProt P13267). Kind of assay: qHTS Validation Assay for the Inhibitors of DNA Replication in Gram-Positive Bacteria (AID 485295).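 Also: reconstituted holoenzyme with PolC plus beta clamp SSB and primase; PicoGreen fluorescence of double-stranded DNA made on primed circular M13 template; series mostly up to about 57 µM.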 The gist of the method:
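Primed replication of single-stranded M13Gori by a four-protein B. subtilis holoenzyme is measured at room temperature. Double-stranded product is quantified by PicoGreen fluorescence after an EDTA stop; inhibition is scaled between DMSO and EDTA controls.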
Background: In qHTS, concentration-response curves come from the screen itself.

Assay [3] can be described thus: qHTS Validation Assay to Find Inhibitors of Chronic Active B-Cell Receptor Signaling (AID 485345; active = well fitted curve in the direction sought with a large enough effect in the main read-out, with a control signal flat, not every such curve was filed as active). The gist of the method:
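TMD8 ABC-DLBCL cells stably carrying doxycycline-inducible IkappaBalpha–green luciferase fusion plus unfused red luciferase; compounds 46 uM to 3 nM, 4 h at 37C with doxycycline. Corrected green/red luminescence ratio normalized to 10 uM MG-132 and basal cell wells; curves fitted.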

The target of assay [4] is Beta-2 adrenergic receptor (Homo sapiens) (UniProt P07550). Kind of assay: qHTS validation assay of beta-arrestin-biased ligands of beta2-adrenergic receptor (AID 485366). Put shortly:
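Luminescence from a tTA-responsive luciferase, induced when recombinant beta-arrestin is recruited to recombinant beta2-AR, served as the agonism signal. Cells were exposed to compound for 18 hr at 37 degrees C; titrations spanned up to 46 microM.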

The target of assay [5] is ATP-dependent 6-phosphofructokinase (Trypanosoma brucei brucei) (UniProt O15648). The assay can be described thus: qHTS Validation Assay to Find Inhibitors of T. brucei phosphofructokinase (AID 485368). Put shortly:
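Activity was normalized between 1x (1.25 nM) PFK wells as no inhibition and enzyme-free wells as full inhibition, from luminescence after ADP-Glo detection of ADP made from 0.5 mM F6P and 0.1 mM ATP over 45 min.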

A short description of assay [6]: Quantitative high throughput screen for delayed death inhibitors of the malarial parasite plastid, 96 hour incubation (AID 488745). Also: series mostly up to about 29 µM; nearly all actives have a fitted effect of over 70% in size. Put shortly:
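Luciferase-expressing P. falciparum in erythrocytes (2% hematocrit, 0.1% parasitemia) incubated with compound for 96 h at 37 C, 5% CO2, in RPMI 1640 with 0.5% Albumax. Growth inhibition read as decreased luminescence.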

In assay [7] the target is Thioredoxin reductase 1, cytoplasmic (Rattus norvegicus) (UniProt O89049). Kind of assay: qHTS Assay for Inhibitors of Mammalian Selenoprotein Thioredoxin Reductase 1 (TrxR1) (AID 488773).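 Also: drop in NADPH fluorescence over an 8 min run after selenite addition; series mostly up to about 57 µM; nearly all actives have a fitted effect of over 40% in size.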 Particulars: Potency: inhibition. Put shortly:
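Steps: enzyme (90 nM) plus NADPH (400 uM final), 5 min at ~22 deg C; compound added, 15 min; selenite (400 uM final) added; fluorescence followed for 8 min. Concentration-response curves derived from the normalized delta values.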

The target in assay [8] is M-phase phosphoprotein 8 (Homo sapiens) (UniProt Q99549). Kind of assay: qHTS Validation Assay for Inhibitors for MPP8 Chromodomain Interactions with Methylated Histone Tails (AID 488949). Also: nearly all actives have a fitted effect of over 55% in size. Also: potency is read from the fitted curve at half-maximal effect. Put shortly:
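Disruption of the preformed MPP8–trimethyl-H3K9 peptide complex (both 50 nM, 30 min, RT) is measured after 30 min compound exposure, using AlphaScreen proximity beads; aurintricarboxylic acid titration serves as plate control.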

Assay [9] concerns the target Chromobox protein homolog 1 (Homo sapiens) (UniProt P83916). Kind of assay: qHTS Validation Assay for Inhibitors of HP1-beta Chromodomain Interactions with Methylated Histone Tails (AID 488953). Also: nearly all actives have a fitted effect of over 50% in size. Also: potency is read from the fitted curve at half-maximal effect. Put shortly: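 HP1-beta (50 nM) preformed 30 min with biotinylated H3(1-18)K9me3 peptide (50 nM) in PBS pH 7.4, 0.01% Tween-20. Compounds added for 30 min at room temperature. Complex disruption read by AlphaScreen with streptavidin donor/nickel chelate acceptor beads (10 ug/mL each).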

The target of assay [10] is Methanococcus maripaludis chaperonin (MmCpn) (UniProt Q6LX38). The assay can be described thus: High-Throughput Screening for Modulators of Cytosolic Chaperonin Activity: MmCpn Primary Screen (AID 488978).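 Also: 50 nM MmCpn enzyme hydrolysing 30 µM ATP at 37 °C.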 The gist of the method:
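Measures ATPase turnover of the M. maripaludis chaperonin (50 nM final) against 30 uM ATP over 10 min at 37C, with compound added 5 min beforehand at room temperature. ADP is quantified by HTRF immunodetection.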

The target in assay [11] is Thyrotropin receptor (Homo sapiens) (UniProt P16473). Kind of assay: qHTS Assay for Antagonists of the Thyroid Stimulating Hormone Receptor (AID 488980). Also: series mostly up to about 58 µM. The gist of the method: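 Cells expressing human TSHR (HEK293) are dispensed in HBSS/HEPES containing 70 uM RO 20-1724, compound is added, then TSH at EC80 (4 nM final). Antibody in lysis buffer follows, 30 minutes at room temperature before HTRF detection.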

For assay [12], the target named is D(1A) dopamine receptor (Homo sapiens) (UniProt P21728). Kind of assay: HTS Assay for Allosteric Agonists of the Human D1 Dopamine Receptor: Primary Screen for Agonists (AID 488981). The gist of the method:
(§1)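 Tetracycline-induced HEK293 Trex D1 cells with forced coupling to calcium, loaded with no-wash calcium dye; kinetic fluorescence read 180 s after compound addition for agonism, then a further 180 s after an EC20 dopamine challenge for potentiation.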

The target is the same in assay [13]. Kind of assay: HTS Assay for Allosteric Agonists of the Human D1 Dopamine Receptor: Primary Screen for Potentiators (AID 488982). Also: potency is read from the fitted curve at half-maximal effect. Put shortly: as §1
Assay [14] has the same target. The assay can be described thus: HTS Assay for Allosteric Agonists of the Human D1 Dopamine Receptor: Primary Screen for Antagonists (AID 488983).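 Also: calcium flux response to an EC80 dopamine challenge measured with no-wash dye; nearly all actives have a fitted effect of over 65% in size.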 Put shortly:
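Tetracycline-induced HEK293 T-REx D1 line, force-coupled to calcium flux, read with no-wash calcium dye. Compound added after 10 s baseline, read 180 s for agonism, then EC80 dopamine added and read a further 180 s.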

For assay [15], the target named is Tumor susceptibility gene 101 protein (Homo sapiens) (UniProt Q99816). The assay can be described thus: qHTS Validation Assay for Iinhibitors of HIV-1 Budding by Blocking the Interaction of PTAP/TSG101 (AID 485342; calls by dose curve). Put shortly: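 Fluorescence anisotropy measured PTAP-Tsg101 interaction. Final concentrations were 10 uM protein domain and 50 nM labeled peptide, equilibrated 20 min at room temperature.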

For assay [16], the target named is Thioredoxin reductase 1, cytoplasmic (Rattus norvegicus) (UniProt O89049). Kind of assay: qHTS Assay for Substrates of Mammalian Selenoprotein Thioredoxin Reductase 1 (TrxR1) (AID 488772).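 Also: NADPH fluorescence in the first read after selenite addition and not the 8 min delta; series mostly up to about 57 µM; a drop in NADPH fluorescence below the no-compound background marks a TrxR1 substrate.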 Put shortly: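 Quantitative HTS in Tris-HCl buffer at pH 7.5 with EDTA and Tween-20, using rat TrxR1, 400 uM NADPH and 400 uM selenite (final). A fall in initial NADPH fluorescence relative to background marked substrate behaviour.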

For assay [17], the target named is Transient receptor potential cation channel subfamily V member 1 (Homo sapiens) (UniProt Q8NER1). Kind of assay: HTS Assay for Compounds that Act as Enhancers of the Vanilloid Receptor 1 (AID 488979). The gist of the method: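 TRPV1 cells loaded with Fluo-8 calcium dye; compound added and Ca2+ signal (ex 480/em 520 nm) followed 3 min, then capsaicin at EC20 added and read 2 more min to detect enhancement.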

Assay [18] has as its target Flap endonuclease 1 (Homo sapiens) (UniProt P39748). The assay can be described thus: qHTS Validation Assay for the Inhibitors of Human Flap endonuclease 1 (FEN1) (AID 488816). Put shortly: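 Human FEN1 (10 nM) preincubated 15 min at room temperature with compounds, then flap DNA substrate added at 50 nM final. Fluorescence read at 0 and 15 min; concentration-response fitted with four-parameter Hill equation.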

Assay [19] can be described thus: Quantitative high throughput screen for delayed death inhibitors of the malarial parasite plastid, 48 hour incubation (AID 488752). Also: nearly all actives have a fitted effect of over 65% in size. Put shortly: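 Erythrocytes infected with firefly luciferase-expressing P. falciparum (2% hematocrit, 0.1% parasitemia) cultured with compound for 48 h at 37 C, 5% CO2, in RPMI 1640/0.5% Albumax. Growth inhibition read as loss of luminescence.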

Chain of Beta-2 adrenergic receptor (Homo sapiens) (P07550 whole entry, looked up): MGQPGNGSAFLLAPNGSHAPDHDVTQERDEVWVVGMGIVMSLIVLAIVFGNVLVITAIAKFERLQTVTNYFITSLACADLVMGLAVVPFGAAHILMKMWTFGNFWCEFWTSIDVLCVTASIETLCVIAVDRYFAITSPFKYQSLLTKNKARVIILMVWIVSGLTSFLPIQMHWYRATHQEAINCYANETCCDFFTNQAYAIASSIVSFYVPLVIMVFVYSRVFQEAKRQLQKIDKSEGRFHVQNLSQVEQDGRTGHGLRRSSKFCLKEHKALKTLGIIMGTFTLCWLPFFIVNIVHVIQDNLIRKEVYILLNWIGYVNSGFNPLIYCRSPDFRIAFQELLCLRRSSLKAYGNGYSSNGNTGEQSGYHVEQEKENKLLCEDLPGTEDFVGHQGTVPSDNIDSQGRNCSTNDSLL
Chain of D(1A) dopamine receptor (Homo sapiens) (P21728 whole entry, looked up): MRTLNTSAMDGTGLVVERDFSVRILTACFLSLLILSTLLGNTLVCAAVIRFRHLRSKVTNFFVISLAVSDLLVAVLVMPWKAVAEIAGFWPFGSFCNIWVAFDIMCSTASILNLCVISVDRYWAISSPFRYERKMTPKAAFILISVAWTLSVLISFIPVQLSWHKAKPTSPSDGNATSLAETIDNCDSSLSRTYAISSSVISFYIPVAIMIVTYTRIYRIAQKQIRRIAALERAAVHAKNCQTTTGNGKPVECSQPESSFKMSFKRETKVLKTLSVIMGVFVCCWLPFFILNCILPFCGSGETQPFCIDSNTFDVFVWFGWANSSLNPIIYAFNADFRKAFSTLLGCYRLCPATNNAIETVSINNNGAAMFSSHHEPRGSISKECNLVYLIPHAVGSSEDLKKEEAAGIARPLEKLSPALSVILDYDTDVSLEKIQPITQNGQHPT
Chain of Flap endonuclease 1 (Homo sapiens) (P39748 whole entry, looked up): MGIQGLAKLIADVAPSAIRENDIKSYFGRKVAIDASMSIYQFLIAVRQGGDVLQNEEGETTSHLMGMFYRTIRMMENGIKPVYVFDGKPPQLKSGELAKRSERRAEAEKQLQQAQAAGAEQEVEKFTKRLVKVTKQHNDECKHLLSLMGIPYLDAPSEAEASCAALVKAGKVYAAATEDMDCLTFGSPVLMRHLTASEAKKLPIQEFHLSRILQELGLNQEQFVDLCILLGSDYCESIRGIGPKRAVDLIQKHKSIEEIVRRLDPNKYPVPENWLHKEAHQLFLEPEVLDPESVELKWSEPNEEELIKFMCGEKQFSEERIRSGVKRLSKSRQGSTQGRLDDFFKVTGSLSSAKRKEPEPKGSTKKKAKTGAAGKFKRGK
Chain of DNA polymerase III PolC-type (Bacillus subtilis (strain 168)) (P13267 whole entry, looked up): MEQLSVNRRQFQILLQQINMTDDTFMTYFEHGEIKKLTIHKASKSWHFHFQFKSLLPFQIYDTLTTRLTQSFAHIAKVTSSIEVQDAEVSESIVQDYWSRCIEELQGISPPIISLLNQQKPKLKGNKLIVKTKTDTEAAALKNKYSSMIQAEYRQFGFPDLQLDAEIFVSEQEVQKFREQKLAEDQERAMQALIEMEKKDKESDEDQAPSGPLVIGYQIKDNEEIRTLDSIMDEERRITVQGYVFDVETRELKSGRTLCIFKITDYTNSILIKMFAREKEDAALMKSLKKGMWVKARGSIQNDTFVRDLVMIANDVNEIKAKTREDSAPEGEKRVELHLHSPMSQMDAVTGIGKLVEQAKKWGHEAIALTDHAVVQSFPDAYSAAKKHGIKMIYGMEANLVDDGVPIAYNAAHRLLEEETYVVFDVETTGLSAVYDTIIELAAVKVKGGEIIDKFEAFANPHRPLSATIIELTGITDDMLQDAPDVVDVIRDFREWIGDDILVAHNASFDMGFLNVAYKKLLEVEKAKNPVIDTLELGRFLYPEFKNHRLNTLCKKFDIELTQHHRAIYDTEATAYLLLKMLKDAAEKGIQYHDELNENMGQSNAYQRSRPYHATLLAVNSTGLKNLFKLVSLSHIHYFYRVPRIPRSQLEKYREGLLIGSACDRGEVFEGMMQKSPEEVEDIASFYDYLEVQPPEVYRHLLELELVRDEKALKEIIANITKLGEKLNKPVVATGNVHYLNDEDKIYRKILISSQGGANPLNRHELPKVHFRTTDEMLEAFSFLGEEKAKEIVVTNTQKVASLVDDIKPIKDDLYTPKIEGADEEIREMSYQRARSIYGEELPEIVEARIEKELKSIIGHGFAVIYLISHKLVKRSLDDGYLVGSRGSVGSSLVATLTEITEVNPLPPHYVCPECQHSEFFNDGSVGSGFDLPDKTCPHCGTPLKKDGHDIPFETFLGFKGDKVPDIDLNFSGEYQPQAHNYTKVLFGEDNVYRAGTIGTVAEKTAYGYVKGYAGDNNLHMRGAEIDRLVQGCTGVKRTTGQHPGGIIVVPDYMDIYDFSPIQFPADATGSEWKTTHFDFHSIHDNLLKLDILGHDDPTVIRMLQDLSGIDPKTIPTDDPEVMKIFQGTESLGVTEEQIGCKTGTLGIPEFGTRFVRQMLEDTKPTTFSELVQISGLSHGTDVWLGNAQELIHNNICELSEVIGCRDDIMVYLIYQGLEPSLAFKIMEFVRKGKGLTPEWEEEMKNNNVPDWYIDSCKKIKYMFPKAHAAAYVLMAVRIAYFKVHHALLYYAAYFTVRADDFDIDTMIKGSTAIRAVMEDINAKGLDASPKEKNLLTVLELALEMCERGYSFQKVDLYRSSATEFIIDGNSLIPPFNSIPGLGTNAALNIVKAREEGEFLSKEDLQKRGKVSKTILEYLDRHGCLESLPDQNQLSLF
Chain of Ubiquitin carboxyl-terminal hydrolase 2 (Homo sapiens) (O75604 whole entry, looked up): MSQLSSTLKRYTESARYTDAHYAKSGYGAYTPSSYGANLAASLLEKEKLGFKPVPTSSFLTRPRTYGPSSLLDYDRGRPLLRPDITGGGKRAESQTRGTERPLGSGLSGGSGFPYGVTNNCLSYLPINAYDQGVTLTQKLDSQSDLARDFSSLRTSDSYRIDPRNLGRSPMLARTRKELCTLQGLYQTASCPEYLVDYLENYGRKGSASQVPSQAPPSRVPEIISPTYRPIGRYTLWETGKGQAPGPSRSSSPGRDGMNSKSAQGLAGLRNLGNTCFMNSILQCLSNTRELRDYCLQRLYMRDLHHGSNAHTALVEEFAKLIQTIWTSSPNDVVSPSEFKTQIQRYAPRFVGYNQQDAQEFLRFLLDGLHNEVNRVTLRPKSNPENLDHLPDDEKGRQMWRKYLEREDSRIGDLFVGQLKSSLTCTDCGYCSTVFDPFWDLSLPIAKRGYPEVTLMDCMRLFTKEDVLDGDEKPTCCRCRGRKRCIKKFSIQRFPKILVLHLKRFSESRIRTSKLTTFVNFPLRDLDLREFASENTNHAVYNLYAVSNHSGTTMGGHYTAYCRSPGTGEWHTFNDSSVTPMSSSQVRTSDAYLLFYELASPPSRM
Chain of Transient receptor potential cation channel subfamily V member 1 (Homo sapiens) (Q8NER1 whole entry, looked up): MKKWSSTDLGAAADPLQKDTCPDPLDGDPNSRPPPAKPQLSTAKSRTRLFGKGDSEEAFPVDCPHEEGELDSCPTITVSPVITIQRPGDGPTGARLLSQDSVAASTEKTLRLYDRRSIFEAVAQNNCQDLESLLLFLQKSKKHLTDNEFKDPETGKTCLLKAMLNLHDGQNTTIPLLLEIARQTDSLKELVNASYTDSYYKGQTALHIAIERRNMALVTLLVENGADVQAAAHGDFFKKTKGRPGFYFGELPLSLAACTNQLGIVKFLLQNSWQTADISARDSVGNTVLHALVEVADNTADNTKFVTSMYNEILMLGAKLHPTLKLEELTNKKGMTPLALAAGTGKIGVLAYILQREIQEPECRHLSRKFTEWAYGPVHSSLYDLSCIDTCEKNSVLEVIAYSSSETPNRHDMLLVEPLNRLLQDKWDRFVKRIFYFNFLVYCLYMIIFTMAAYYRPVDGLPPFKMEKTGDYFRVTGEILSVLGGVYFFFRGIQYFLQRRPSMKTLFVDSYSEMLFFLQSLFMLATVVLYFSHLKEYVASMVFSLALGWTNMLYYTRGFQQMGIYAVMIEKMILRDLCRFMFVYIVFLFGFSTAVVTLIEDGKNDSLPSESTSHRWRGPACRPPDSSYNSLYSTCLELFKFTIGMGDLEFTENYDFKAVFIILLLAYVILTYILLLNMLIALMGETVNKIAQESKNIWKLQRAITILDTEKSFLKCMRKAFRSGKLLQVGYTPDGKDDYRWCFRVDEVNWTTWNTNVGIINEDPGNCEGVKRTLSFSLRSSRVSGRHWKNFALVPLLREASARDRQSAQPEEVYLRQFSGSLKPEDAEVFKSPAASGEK
Chain of Thyrotropin receptor (Homo sapiens) (P16473 whole entry, looked up): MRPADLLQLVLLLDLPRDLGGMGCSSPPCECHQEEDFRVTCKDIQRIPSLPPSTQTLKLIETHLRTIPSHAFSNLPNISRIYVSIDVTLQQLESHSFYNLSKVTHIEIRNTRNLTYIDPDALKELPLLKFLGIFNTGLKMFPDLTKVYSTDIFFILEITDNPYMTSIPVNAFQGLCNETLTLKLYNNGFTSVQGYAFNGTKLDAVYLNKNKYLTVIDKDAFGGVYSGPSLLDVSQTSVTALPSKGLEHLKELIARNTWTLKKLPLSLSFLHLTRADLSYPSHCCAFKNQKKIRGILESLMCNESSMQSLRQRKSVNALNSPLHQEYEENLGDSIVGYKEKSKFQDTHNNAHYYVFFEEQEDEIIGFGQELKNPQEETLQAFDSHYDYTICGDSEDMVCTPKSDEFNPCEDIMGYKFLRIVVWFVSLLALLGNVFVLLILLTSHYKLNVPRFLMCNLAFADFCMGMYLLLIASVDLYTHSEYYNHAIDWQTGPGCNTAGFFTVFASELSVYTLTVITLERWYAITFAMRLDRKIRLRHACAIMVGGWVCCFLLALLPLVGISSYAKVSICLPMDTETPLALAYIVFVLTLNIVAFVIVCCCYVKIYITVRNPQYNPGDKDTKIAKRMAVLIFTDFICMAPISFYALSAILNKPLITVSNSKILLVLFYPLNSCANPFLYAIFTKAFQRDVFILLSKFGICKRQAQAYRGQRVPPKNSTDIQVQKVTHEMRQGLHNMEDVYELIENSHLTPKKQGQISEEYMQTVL

In the case of `CCOC(=O)c1ncn2c1CN(C)C(=O)c1cc(F)ccc1-2`, the Potency result in [1], in assay [2], in assay [3], in [5], in [6] and in [7] was “inactive” each time. Besides, the Potency entry in [8], in assay [9], in assay [12], in [13] and in [14] was “inactive” in each case. In addition, the compound was classed as inactive in [4], in assay [10] and in assay [11].

Turning to `Cn1ccc2cc3c(cc21)CCN3C(=O)Nc1cccnc1`, the Potency result in assay [1], in assay [2], in [7], in assay [12] and in [13] was “inactive” each time. Besides, the outcome in [15], in [4], in assay [16], in assay [10], in [17] and in [11] was inactive. Moreover, the Potency in assay [8] is 39.8 µM (active) and inactive; in [9], 39.8 µM (active).

Regarding `CC#C[C@]1(O)CC[C@H]2[C@@H]3CCC4=CC(=O)CCC4=C3[C@@H](c3ccc(N(C)C)cc3)C[C@@]21C`, the Potency entry in [1], in assay [2], in assay [7], in [18], in [12] and in [14] was “inactive” in each case. The compound was classed as inactive in assay [15], in [4], in assay [16] and in assay [10]. In addition, the Potency is 11.9 µM (active) in [8], 25.1 µM (active) in assay [9] and 2.31 µM (active) in assay [13].

Take `O=c1c(-c2ccc(O)cc2)coc2cc(O)cc(O)c12`: the Potency entry in [1], in assay [2], in assay [5], in assay [7], in [18] and in assay [8] was “inactive” in each case. Besides, the Potency result in assay [9], in [12], in [13] and in assay [14] was “inactive” each time. Besides, the compound was classed as inactive in assay [15], in assay [4], in assay [16], in assay [10], in assay [17] and in [11].

As to `CCN1CCCC1CNC(=O)c1cc(S(=O)(=O)CC)c(N)cc1OC` (stereo not given), the Potency entry in [1], in assay [2], in [3], in assay [5], in assay [7] and in assay [18] was “inactive” in each case. The Potency result in assay [8], in assay [9], in assay [12], in assay [13] and in [14] was “inactive” in each case. In addition, the compound was called inactive in assay [4], in assay [16] and in [10].

Regarding `CC12CC3CC(C)(C1)CC(N)(C3)C2`, the Potency result in assay [1], in assay [2], in assay [3], in assay [5], in assay [6] and in assay [19] was “inactive” throughout. In addition, the Potency entry in assay [7], in assay [8], in assay [9], in [12], in assay [13] and in [14] was “inactive” each time. Also, the call in assay [4], in [16], in assay [10] and in [11] was inactive.

Take `Clc1ccc2c(c1)C(N1CCNCC1)=Nc1ccccc1O2`: the Potency entry in [1], in [2], in assay [7], in assay [18], in assay [8] and in assay [13] was “inactive” throughout. In addition, the outcome in assay [15], in assay [4], in [16], in [10] and in [11] was inactive.

As to `Nc1nc2c(ncn2COC(CO)CO)c(=O)[nH]1`, the Potency entry in [1], in assay [2], in assay [3], in [5], in assay [6] and in assay [7] was “inactive” in each case. Further, the Potency result in [8], in [9], in assay [12], in assay [13] and in assay [14] was “inactive” throughout. Besides, the outcome in assay [4], in [16], in [10], in assay [17] and in assay [11] was inactive.

Consider `Fc1ccc([C@@H]2CCNC[C@H]2COc2ccc3c(c2)OCO3)cc1`, for which the Potency result in assay [1], in [2], in assay [7], in assay [18], in [13] and in [14] was “inactive” each time. Moreover, the outcome in [15], in assay [4], in [16], in assay [10] and in assay [11] was inactive. Further, the Potency in assay [8] is 35.5 µM (active).
